RE007 growth inh – qHTS Assay for Inhibitors of the HIV-1 protein Vpr; Potency, µM (doses to about 92.2 µM), for the others: at the highest dose activity change, negative = less growth, hits mostly inhibitors; 360,000 tested, 0.21% active; S. pombe RE007 Vpr strain, BacTiter-Glo ATP luminescence, 24 h; active means well fitted falling curve with a large enough effect; inconclusive means small, poorly fitted or top-dose-only effect; inactive means no such curve, though single readings can be large or run the other way; further: potency means the concentration at half of the fitted maximal effect; on the % scale 0 is the no-effect control and ±100 the full control effect; nearly all actives have a fitted effect of over 50% in size
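Fission yeast RE007 carrying one integrated HIV-1 vpr copy, seeded at OD 0.01 in PMG+AL medium with 23 nL pinned compound. Grown 24 h at 30 degrees; viability read by BacTiter-Glo luminescence after 5 min.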
LmPK inh – qHTS Assay for Inhibitors of Leishmania Mexicana Pyruvate Kinase (LmPK). Q27686. purified LmPK, Kinase-Glo ATP luminescence, 1 h. Potency, µM (series often up to 57.5 µM), for the others: at the highest dose activity change, negative = inhibition, actives largely listed as inhibitors. 290,000 tested, 0.37% active; further: potency means the concentration at half of the fitted maximal effect; on the % scale 0 is the no-effect control and ±100 the full control effect
Target sequence (Q27686 whole entry, looked up): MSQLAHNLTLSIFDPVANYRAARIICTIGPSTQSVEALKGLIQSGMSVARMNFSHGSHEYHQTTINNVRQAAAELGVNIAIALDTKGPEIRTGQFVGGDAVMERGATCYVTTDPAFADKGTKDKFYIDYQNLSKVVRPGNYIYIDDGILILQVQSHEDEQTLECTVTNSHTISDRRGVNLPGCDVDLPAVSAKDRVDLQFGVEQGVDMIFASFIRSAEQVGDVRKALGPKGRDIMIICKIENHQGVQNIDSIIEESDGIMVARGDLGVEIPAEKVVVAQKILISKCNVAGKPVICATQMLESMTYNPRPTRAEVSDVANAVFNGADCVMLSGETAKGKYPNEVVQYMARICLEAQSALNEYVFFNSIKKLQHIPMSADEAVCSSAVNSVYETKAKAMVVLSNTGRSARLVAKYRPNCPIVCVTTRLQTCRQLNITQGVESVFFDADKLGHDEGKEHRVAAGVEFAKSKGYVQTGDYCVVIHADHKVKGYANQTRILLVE
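In 50 mM imidazole pH 7.2 with 7 mM MgCl2, LmPK (0.1 nM) turned over PEP (0.5 mM) and ADP (0.1 mM) for 1 h at room temperature. Luciferase read-out of ATP.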
Shiga toxin inh – A qHTS for Small Molecule Inhibitors of Shiga Toxin | Vero cells, Shiga toxin protein synthesis inhibition reporter | inhibition, % at 38.7 µM | 290,000 tested, 9.2% active | AID 2315, 2010; in the data active means inhibition mostly above about 28%, no sharp cut-off; inactive means mostly below about 43%; further: 0% is about no effect
FBPA Giardia inh – qHTS Assay for Inhibitors of Fructose-1,6-bisphosphate Aldolase from Giardia Lamblia | Potency, µM (series often up to 59.6 µM), for the others: at the top dose activity, negative = inhibition, hits mostly inhibitors | 290,000 tested, 0.71% active | A8B2U2 | purified Giardia FBPA; further: potency means the concentration at half of the fitted maximal effect; on the % scale 0 is the no-effect control and ±100 the full control effect; nearly all actives have a fitted effect of over 55% in size
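40 nM FBPA preincubated 10 min at RT with compound (up to 57.5 uM final), then substrate plus GAPDH/TPI/NAD/arsenate coupling and diaphorase/resazurin added. Fluorescence read after 20 min at RT, 525/598 nm.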
CHX counter – Cycloheximide Counterscreen for Small Molecule Inhibitors of Shiga Toxin. 300,000 tested, 12% active. AID 2314, 2010. cell reporter, cycloheximide protein synthesis inhibition counterscreen. max response, %; in the data active means max response mostly above about 13%, no sharp cut-off; inactive means mostly below about 14%; further: read at 38.3 µM for the half of the compounds with a filed dose; 0% is about no effect
Tb PYK inh – qHTS of Trypanosoma Brucei Inhibitors | Potency, µM (top dose mostly 76.8 µM), for inactives: top-dose activity, negative = inhibition, usual class: inhibitors | 410,000 tested, 0.12% active | TbPYK enzyme, Kinase-Glo Plus ATP luminescence, 45 min | pyruvate kinase (Trypanosoma brucei), Q57TT1; further: potency means the concentration at half of the fitted maximal effect; on the % scale 0 is the no-effect control and ±100 the full control effect; nearly all actives have a fitted effect of over 50% in size
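Readout: single end-point luminescence (Kinase-Glo Plus, 10 min). Reaction conditions were TbPYK/substrate plus 130 uM ADP, 45 min at RT, pH 7.2 TEA buffer. No-enzyme wells served as controls, and data were normalized before concentration-response fitting.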
The depositor's hits bear a star; u = inconclusive; x = no result given; [ ] = another dose, or the depositor's remark. This excerpt belongs to a sample that is enriched for hits. Unless noted, the call rests on the fitted dose curve; in most records, active means well fitted curve in the direction sought with a large enough effect; inconclusive means small, poorly fitted or top-dose-only effect, or another doubt; inactive means no such curve, though single readings can be large; an effect the other way counts as inactive or inconclusive.

SMILES	RE007 growth inh	LmPK inh	Shiga toxin inh	FBPA Giardia inh	CHX counter	Tb PYK inh
Cc1ccc(C)c(N2CCN(C(=O)Cn3cnc4onc(-c5ccc(F)cc5)c4c3=O)CC2)c1	x	x	x	x	x	3%
CCN(CC1CCCO1)C(=O)c1cc(COc2ccccc2SC)on1 (centres undefined)	-3%	2%	82*	x	55*	-4%
O=C(Nc1ccc(-c2ccc3nncn3n2)cc1)C1CCCC1	0%	-1%	87*	2%	22*	-1%
Cc1ccc(S(=O)(=O)Nc2ccc(N=Nc3ccc(O)cc3)cc2)cc1	u	4%	21	8%	8	-10%
Cc1cc(NC(=O)c2ccccc2)cc(NC(=O)c2ccccc2)c1C	0%	1%	x	5%	1	0%
CC(C)(C)C#CC(CCc1ccccc1)OS(N)(=O)=O (centres undefined)	x	10%	21	-17%	12*	x
CC(Sc1nc(-c2ccccc2)c(C#N)c(=O)[nH]1)C(=O)Nc1ccc(F)cc1 (centres undefined)	x	x	x	x	x	1%
COc1ccc(Cn2c(CCC(=O)Nc3cc(OC)c(OC)c(OC)c3)nc3cccnc32)cc1	x	x	x	x	x	-5%
CN1CCC(=NOc2ccc([N+](=O)[O-])cc2)CC1	-18%	-5%	95*	3%	34*	-3%
COc1ccc(N=C2SCC(=O)N2c2ccc(OC)cc2)cc1	4%	4%	-9	3%	10	-3%
COC(=O)c1nnc(C(=O)NCc2ccccc2)c2[nH]c3ccc(OC)cc3c12	x	x	x	0%	x	x
COc1ccccc1NC(=O)Nc1ccc(Cc2ccncc2)cc1	23%	1%	50*	-9%	10	0%
Cc1nc(N)sc1C(=O)N/N=C/c1ccco1	1%	-14%	2	-5%	-4	-2%
COc1ccc(NC(=O)CSC2=Nc3ccccc3C3=NC(CC(=O)NCc4ccc5c(c4)OCO5)C(=O)N23)cc1 (centres undefined)	x	x	x	x	x	5%
O=Cc1ccc(N2CCCCC2)cc1	-3%	2%	18	4%	11	6%
Cc1ccc(NS(=O)(=O)Cc2ccccc2)nc1	4%	-10%	56*	u	25*	0%
COc1cccc(-c2cc(C(=O)NC3CCCC3)no2)c1	-8%	-9%	145*	-9%	47*	0%
Cn1c(CN2CCOCC2)nc2cc(NC(=O)c3ccccc3[N+](=O)[O-])ccc21	x	x	x	x	x	-1%
O=C(COc1ccccc1[N+](=O)[O-])Nc1ccc(-c2nc3ccccc3s2)cc1	x	x	x	x	x	-7%
COc1cccc(CN2CC(C(=O)N(C)C3CCOCC3)CCC2=O)c1 (centres undefined)	9%	4%	17	-2%	14*	4%
O=C(CCc1c[nH]c2ccccc12)NCc1ccc2c(c1)OCO2	3%	14%	-11	6%	2	-1%
O=C(CSc1ccccn1)Nc1ccc2ccccc2c1	x	6%	77*	-2%	53*	x
Cc1cccn2c(=O)c(/C=C(\C#N)c3nc4ccccc4n3C)c(Oc3ccc(Br)cc3)nc12	x	x	x	x	x	-3%
COc1cccc(C(=O)NN=C2CCCC2)c1	11%	6%	67*	-7%	38*	-2%
COc1ccc(NC(=O)C2CCCN(c3nccc(C)n3)C2)cc1 (centres undefined)	14%	-1%	16	-5%	-2	0%
SMILES	RE007 growth inh	LmPK inh	Shiga toxin inh	FBPA Giardia inh	CHX counter	Tb PYK inh
Cc1cccc2c(N=NC(=O)C(C)n3cnc4ccccc4c3=O)c(O)[nH]c12 (centres undefined)	20%	x	x	x	x	-13%
COc1cccc(NC(=O)CSc2nnc(-c3cc(C)n(-c4ccccc4)c3C)o2)c1	2%	0%	101*	0%	48*	-1%
OCCCNc1ncnc2c1cnn2-c1ccc(Cl)cc1	6%	-4%	75*	-2%	52*	5%
Cc1ccc2[nH]c(=O)c(CN(Cc3ccccc3)C(=S)NCCCN(C)C)cc2c1	2%	16µM*	48*	-5%	26*	-6%
CC(=O)Nc1sc(C)c(C)c1CN1CCN(Cc2ccccc2)CC1	-9%	-1%	10	4%	11	-1%
COc1ccc(C(=O)Nc2ccc(OCc3cc(=O)n4ccsc4n3)cc2)cc1OC	x	x	x	x	x	-5%
CCCCNC(=O)c1ccc2c(c1)ncn2C1CCCC1	-4%	7%	65	0%	34*	-6%
COc1cc(CN2CCCCC2)ccc1OCc1ccccc1	0%	-5%	56*	u	32*	19%
C[C@H]1[C@H](C)CC[C@]2(C(=O)O)CC[C@]3(C)C(=CCC4[C@@]5(C)CC[C@H](O)C(C)(C)[C@@H]5CC[C@]43C)[C@H]12 (some centres undefined)	x	x	x	13%	x	x
CCOC(=O)C1CCN(C(=O)c2c(C)nn(-c3ccc(F)cc3)c2-n2cccc2)CC1	x	x	x	x	x	-4%
COc1ccccc1CNc1ccccc1F	2%	4%	24	-1%	17*	-10%
Cc1ccccc1C(=O)Oc1ccc(Sc2ccc(O)cc2)cc1	x	0%	56	-1%	12	x
COc1ccc(C)cc1NC(=O)CSc1nc(=O)n(Cc2ccccn2)c2c1CCC2	x	x	x	x	x	3%
O=C1/C(=C/c2ccco2)Cc2ccccc21	-18%	-23%	78*	-10%	54*	-11%
O=C(Nc1ccc(SC(F)F)cc1)c1ccccc1F	-24%	0%	92*	-9%	45*	7%
O=C(CSc1ncn[nH]1)Nc1ccc(OCc2ccccc2)cc1	15%	1%	145*	0%	34*	-4%
c1ccc(N2CCN(c3nc4ccccc4[nH]3)CC2)nc1	-9%	0%	49*	-1%	22*	2%
CCC(=O)Nc1ccc(NC(=O)c2ccc3ccccc3c2)cc1	1%	3%	x	10%	10	-4%
COc1ccc(NC(=O)C2CCCN(c3ncccn3)C2)cc1 (centres undefined)	0%	2%	92*	-7%	30*	-7%
Cc1cccc2nc(Cn3c(=O)n(-c4ccccc4)c(=O)c4c5c(sc43)CCC5)cc(=O)n12	x	x	x	x	x	2%
CC1(C)CCC[C@@](C)([C@H]2CC[C@]3(C)[C@@H]2[C@H](O)C[C@@H]2[C@@]4(C)CC[C@H](O)C(C)(C)[C@@H]4[C@@H](O)C[C@]23C)O1	x	x	-10	12%	-1	x
CN(C)/C=N/NC(=O)c1ccccc1	10%	-2%	31	-1%	4	8%
CCOc1ccccc1N(C(=O)Nc1ccc(Cl)cc1)C1=NC(C)CS1 (centres undefined)	-20%	2%	82*	-5%	25*	-1%
Cc1cc(OCC(=O)NNC(=S)NCC2CCCO2)cc(C)c1Cl (centres undefined)	6%	-3%	33	x	17*	u
c1cncc(-c2noc(C34CC5CC(CC(C5)C3)C4)n2)c1	-12%	-6%	36*	4%	22*	3%
Cc1cc(=O)oc2c(C)c(OCC(=O)Nc3cccnc3)ccc12	9%	3%	41*	-4%	31*	-2%
CCNC(=S)NNC(=O)c1cc(-c2ccc(OC)cc2)nc2ccccc12	18µM*	u	-7	23%	16	-26%
Cc1ccc(/C=N/Nc2nc(C(C)(C)C)cs2)o1	1%	0%	93*	u	46*	-12%
